Laboratory results as given in the supplement of paper PMC13380429.
Unmarked numbers belong to inactive results.

Test system: Vero E6 infected with SARS-CoV-2
Assay: inhibition of SARS-CoV-2 cytopathic effect; higher = more antiviral protection, active = above 15
Details: 48 h

| Compound | inhibition of SARS-CoV-2 cytopathic effect (1 nM) | inhibition of SARS-CoV-2 cytopathic effect (8.33 nM) | inhibition of SARS-CoV-2 cytopathic effect (100 nM) | inhibition of SARS-CoV-2 cytopathic effect (833.33 nM) | inhibition of SARS-CoV-2 cytopathic effect (10000 nM) |
| --- | --- | --- | --- | --- | --- |
| O=c1[nH]cnc2c([C@@H]3N[C@H](CO)[C@@H](O)[C@H]3O)c[nH]c12 [forodesine] | -0.75% | 0.06% | -1.79% | -1.77% | -2.56% |
| OCC(CO)N[C@H]1C[C@](O)(CO)[C@@H](O)[C@H](O)[C@H]1O [voglibose] | 0.63% | -8.33% | 1.72% | 2.63% | 2.03% |
| O=C(Nc1ccc([N+](=O)[O-])cc1Cl)c1cc(Cl)ccc1O [niclosamide] | -0.87% | -2.63% | 0.39% | 11.4% | 4.29% |
| CCNC(=O)[C@H]1O[C@@H](n2cnc3c(N)ncnc32)[C@H](O)[C@@H]1O | 3.12% | 1.83% | -2.78% | -3.3% | -1.61% |
| Cc1ccc(C(=O)Nc2cccc(C(F)(F)F)c2)cc1Nc1nc(-c2cccnc2)nc2c1cnn2C | -0.06% | 0.17% | 3.74% | 8.31% | 28.1% (active) |
| CN1c2c([nH]c(N)nc2=O)NC[C@@H]1CNc1ccc(C(=O)N[C@@H](CCC(=O)O)C(=O)O)cc1 [metafolin] | 4.85% | 2.72% | 1.95% | 0.81% | 2.93% |
| O=C/C=C/c1ccccc1 [cinnamaldehyde] | 1.16% | 2.28% | 1.04% | 3.28% | 5.38% |
